rTrxR1 inhibitor = qHTS Assay for Inhibitors of Mammalian Selenoprotein Thioredoxin Reductase 1 (TrxR1): qHTS; Thioredoxin reductase 1, cytoplasmic (Rattus norvegicus), O89049; recombinant rTrxR1, NADPH fluorescence consumption, selenite substrate; Potency, µM (highest dose often 114 µM), for inactives: at the highest dose activity change, negative = inhibition, actives largely listed as inhibitors; hit rate 1% among 390,000; also: potency is read from the fitted curve at half-maximal effect; % is scaled to controls: 0 for no effect and ±100 for the full control effect; nearly all actives have a fitted effect of over 65% in size
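Rat TrxR1 (90 nM in the dispensed reagent) was pre-reduced with 400 uM NADPH for 5 min at room temperature, then incubated with compound for 15 min. After 400 uM selenite was added, NADPH fluorescence (Ex 340/Em 450 nm) was followed for 8 min.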
RGS4 inhibitor = Inhibitors of Regulator of G Protein Signaling (RGS) 4: qHTS; Regulator of G-protein signaling 4 (Homo sapiens), P49798; Transcreener GDP fluorescence polarization, RGS4-accelerated GTP hydrolysis; Potency, µM (doses to about 114 µM), inactives show at the highest dose activity change, negative = inhibition, actives largely listed as inhibitors; hit rate 0.039% among 390,000; also: potency is read from the fitted curve at half-maximal effect; % is scaled to controls: 0 for no effect and ±100 for the full control effect; nearly all actives have a fitted effect of over 75% in size
Target sequence (P49798 whole entry, looked up): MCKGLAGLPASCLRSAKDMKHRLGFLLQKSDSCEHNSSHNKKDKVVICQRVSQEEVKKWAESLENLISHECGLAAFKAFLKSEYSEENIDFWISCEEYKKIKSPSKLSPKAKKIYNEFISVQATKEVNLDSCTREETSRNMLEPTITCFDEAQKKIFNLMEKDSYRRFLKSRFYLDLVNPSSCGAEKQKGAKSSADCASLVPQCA
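MLSMR compounds (23 nl, pin-transferred) preincubated 10 min at room temperature with a 500nM (2x) first reagent, then RGS4 at 900nM (2x) plus Transcreener GDP mix added; fluorescence polarization (620/688 nm) read before and after 90 min at 30 °C.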
Eya2 inh = qHTS Assay for Inhibitors of the Phosphatase Activity of Eya2; Protein phosphatase EYA2 (Homo sapiens), O00167; recombinant Eya2, OMFP fluorescence dephosphorylation (OMFP is methylfluorescein phosphate); Potency, µM (series often up to 76.9 µM), for the others: top-dose activity, negative = inhibition, hits mostly inhibitors; hit rate 0.006% among 330,000; AID 488837, 2010; also: potency is read from the fitted curve at half-maximal effect; % is scaled to controls: 0 for no effect and ±100 for the full control effect
Target sequence (O00167 whole entry, looked up): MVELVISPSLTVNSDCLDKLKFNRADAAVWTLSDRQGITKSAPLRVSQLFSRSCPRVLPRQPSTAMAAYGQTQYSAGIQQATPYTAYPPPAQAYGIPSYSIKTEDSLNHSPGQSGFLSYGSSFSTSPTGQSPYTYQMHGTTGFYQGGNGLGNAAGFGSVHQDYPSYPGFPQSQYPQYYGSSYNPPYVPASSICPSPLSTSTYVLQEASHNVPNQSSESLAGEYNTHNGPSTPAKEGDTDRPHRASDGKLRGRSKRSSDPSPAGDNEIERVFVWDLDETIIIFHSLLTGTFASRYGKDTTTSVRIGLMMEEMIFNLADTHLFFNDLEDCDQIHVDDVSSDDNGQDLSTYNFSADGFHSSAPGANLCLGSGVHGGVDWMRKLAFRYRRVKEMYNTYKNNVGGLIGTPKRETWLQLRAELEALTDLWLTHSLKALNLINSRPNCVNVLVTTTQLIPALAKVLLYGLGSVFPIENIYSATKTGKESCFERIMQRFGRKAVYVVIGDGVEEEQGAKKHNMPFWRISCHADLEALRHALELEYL
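Eya2 (0.2 uM) preincubated 10 min at ambient with compound, then OMFP substrate added at 50 uM; 10 min reaction in 50 mM HEPES pH 7.5, 50 mM NaCl, 5 uM MgCl2, 0.05% BSA, 1 mM DTT. Fluorescence read at Ex 485/Em 525 nm.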
TrxR1 substrate = qHTS Assay for Substrates of Mammalian Selenoprotein Thioredoxin Reductase 1 (TrxR1): qHTS. Potency, µM (doses to about 114 µM), without a hit: top-dose activity change, negative = substrate turnover. purified TrxR1 substrate turnover, NADPH consumption readout. hit rate 0.01% among 390,000. AID 588456, 2011. Thioredoxin reductase 1, cytoplasmic (Rattus norvegicus), O89049; also: potency is read from the fitted curve at half-maximal effect; % is scaled to controls: 0 for no effect and ±100 for the full control effect; nearly all actives have a fitted effect of over 50% in size
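Rat TrxR1, dispensed at 90 nM, was prereduced with 400 uM NADPH (final) for 5 min at ~22 deg C, then incubated with compound 15 min before 400 uM selenite. A first-read NADPH fluorescence drop versus no-compound background flagged substrates.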
IDH1 R132H inh = qHTS for Inhibitors of mutant isocitrate dehydrogenase 1 (IDH1): qHTS | Isocitrate dehydrogenase [NADP] cytoplasmic (Homo sapiens), O75874 | IDH1-R132H enzyme, NADPH consumption, diaphorase/resazurin fluorescence | Potency, µM (doses to about 76.6 µM), inactives show at the highest dose activity change, negative = inhibition, most hits filed as inhibitors | hit rate 0.093% among 390,000 | AID 602179, 2012; also: potency is read from the fitted curve at half-maximal effect; % is scaled to controls: 0 for no effect and ±100 for the full control effect; nearly all actives have a fitted effect of over 65% in size
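IDH1-R132H (0.5 ug/mL dispensed) in pH 7.5 Tris buffer was preincubated 30 min with compound, then given a substrate mix of 0.016 mM NADPH and 2 mM alpha-KG for 80 min at room temperature; remaining NADPH was read by diaphorase/resazurin fluorescence.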
Resorufin autofl = qHTS for Inhibitors of mutant isocitrate dehydrogenase 1 (IDH1): Cherrypicks Autofluorescence Interference | shares compounds with IDH1 R132H inh | Resorufin detection reagent fluorescence interference, cell-free | inhibition of signal, % at 51.2 µM | 750 tested, under 10 active | AID 623980, 2012;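 also: 0% = wells with normal resorufin and full inhibition = wells lacking resorufin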
WT IDH1 inh = qHTS for Inhibitors of mutant isocitrate dehydrogenase 1 (IDH1): Cherrypicks in WT IDH1; hit rate 9% among 750; shares compounds with IDH1 R132H inh; WT IDH1 enzyme, NADPH diaphorase/resazurin fluorescence; AID 623995, 2012; Potency, µM (titrated, usually from 115 µM), inactives show at the top dose activity change, negative = inhibition, hits mostly inhibitors;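 also: potency is read from the fitted curve at half-maximal effect; 0% = full WT IDH1 enzyme control and full inhibition = no enzyme wells; nearly all actives have a fitted effect of over 55% in size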
mIDH1 confirm = qHTS for Inhibitors of mutant isocitrate dehydrogenase 1 (IDH1): Confirmation of Cherrypicks; AID 624002, 2012; IDH1 R132H enzyme, NADPH diaphorase/resazurin fluorescence; shares compounds with IDH1 R132H inh; hit rate 83% among 750; Potency, µM (highest dose often 76.6 µM), inactives show at the top dose activity change, negative = inhibition, usual class: inhibitors; also: potency is read from the fitted curve at half-maximal effect; nearly all actives have a fitted effect of over 50% in size
Numbers without * were called inactive; u = inconclusive; x = no result given; [ ] = another dose, or the depositor's remark. The list is not random: actives were taken first. Their share in the collection is about 1.1%. Calls follow the shape of the dose curve; as a rule, active = well fitted curve in the direction sought with a large enough effect; inconclusive = small, poorly fitted or top-dose-only effect, or another doubt; inactive = no such curve, though single readings can be large; an effect the other way counts as inactive or inconclusive.

SMILES	rTrxR1 inhibitor	RGS4 inhibitor	Eya2 inh	TrxR1 substrate	IDH1 R132H inh	Resorufin autofl	WT IDH1 inh	mIDH1 confirm
O=C1/C(=C/c2ccncc2)Oc2cc(OS(=O)(=O)c3ccccc3)ccc21	13%	u	1%	0%	46µM*	-2	u	16µM*
CCCn1c(=N)c(S(=O)(=O)c2ccccc2)cc2c(=O)n3ccccc3nc21	83%	-37%	-2%	52%[57.1 µM]	40µM*	4	7%	20µM*
Cc1cc(C)nc(NN2C(=O)/C(=C/c3ccccc3)SC2=S)n1	14%	-45%	-1%	3%	0%	x	x	x
CCCCNc1c(-c2cccc(-c3ccc(OC)cc3)c2)nc2ccc(C)cn12	28%	-11%	4%	52%	u	-7	u	6.3µM*
O=C(CN1C(=O)C(=O)N(CCC2=CCCCC2)C1=O)c1c[nH]c2ccccc12	14%	12%	-6%	-3%	4%	x	x	x
CCCCCn1c(=N)c(S(=O)(=O)c2ccccc2)cc2c(=O)n3ccccc3nc21	28%	-6%	x	13%	20µM*	2	5%	7.9µM*
CCOc1ccc(NC(=S)NC(=O)/C=C/c2ccco2)cc1	-8%[57.1 µM]	1%	9%	10%[57.1 µM]	3%	x	x	x
O=C1CSC2(C(=O)N(Cc3ccccc3)c3ccccc32)N1c1ccc(Cl)cc1 (stereo unspecified)	28%[57.1 µM]	-13%	x	5%[57.1 µM]	u	3	11%	25µM*
Cc1cc(C)nc(NS(=O)(=O)c2ccc(NC(=O)c3ccccc3Br)cc2)n1	x	x	x	x	-6%	x	x	x
CN1CCN(c2ccc(NC(=S)NC(=O)/C=C/c3ccco3)cc2)CC1	-22%	-17%	-5%	-8%	19%	x	x	x
Cn1cc(S(=O)(=O)c2cccc(Cl)c2)c(=O)c2cc(F)c(N3CCN(c4ccc(F)cc4)CC3)cc21	16%	15%	x	22%	0%	x	x	x
O=C(COc1ccccc1/C=C\c1[nH]c(=O)[nH]c(=O)c1[N+](=O)[O-])Nc1ccccc1	u	u	9%	-6%	41µM*	-1	u	40µM*
CCc1ccc(Sc2cc(C(=O)NC(C)CC)c3ccccc3n2)cc1 (stereo unspecified)	9%[57.1 µM]	19%	x	-6%[57.1 µM]	u	-5	-12%	u
CCCN1CCCC[C@H]1C(=O)Nc1c(C)cccc1C	-5%	-19%	x	-3%	15%	x	x	x
CCOC(=O)/C(C#N)=C/c1cc2ccccc2nc1N1CCOCC1	14%[57.1 µM]	-29%	3%	12%[57.1 µM]	-2%	x	x	x
CCN(CC)CCNC(=O)c1cc2cc3ccc(OC)cc3nc2o1	133%	8%	-3%	736%	6%	x	x	x
O=C1CCSC2(C(=O)N(Cc3ccc(F)cc3)c3ccccc32)N1c1ccc(F)c(F)c1 (stereo unspecified)	8%	-34%	x	-6%	40µM*	-5	-7%	14µM*
Cc1cccc(N2C(=O)CCSC23C(=O)N(Cc2ccc(F)cc2)c2ccccc23)c1 (stereo unspecified)	12%	-5%	x	-12%	u	-2	-17%	20µM*
CCOc1ccc(NC(=O)c2c[nH]n3c(=O)cc(C4CCN(C(=O)OC(C)(C)C)CC4)nc23)cc1	13%	-18%	-16%	4%	52µM*	-13	50µM*	25µM*
Cc1ccccc1Cn1c(=O)n(C)c(=O)c2sccc21	-1%[57.1 µM]	2%	9%	-3%[57.1 µM]	8%	x	x	x
C[C@H]1CN([C@@H](C)CO)C(=O)CCCn2nncc2CO[C@H]1CN(C)S(=O)(=O)c1ccc(Oc2ccccc2)cc1	x	x	x	x	u	2	2%	u
CC(=O)N1CCc2c(sc3c2c(=O)n(-c2ccc(C)cc2)c(=O)n3Cc2c(F)cccc2Cl)C1	5%	11%	x	1%	u	3	35µM*	22µM*
CCOc1ccccc1C=Nc1ccccc1C(=O)Nc1ccccc1	3%	-9%	4%	6%[0.457 µM]	3%	x	x	x
CC(=O)c1ccc(OCCCC(=O)OCC(=O)N2CCN(S(=O)(=O)c3ccc(C)cc3C)CC2)cc1	15%	-17%	x	-4%	-7%	x	x	x
COc1ccc(C2C(C#N)=C3NC(=O)c4c(sc5c4CCCCC5)N3C3=C2C(=O)CC(C)(C)C3)cc1 (stereo unspecified)	-24%	13%	4%	-1%	u	5	1%	-20%
Cn1c(SSc2ccc(-c3cccnc3)n2C)ccc1-c1cccnc1	45%	-43%	x	-16%	10µM*	1	360%	35µM*
CCOc1ccc(NC(=O)N(O)C2(C#N)CCCCC2)cc1	10%	-18%	x	3%	2%	x	x	x
Cc1ccc(OCCCSc2nc(-c3ccc(C(C)(C)C)cc3)nc3cc(=O)[nH]n23)cc1C	6%[57.1 µM]	-11%	x	18%[57.1 µM]	40µM*	0	u	25µM*
Cc1ccc(C)c(CN2C(=O)c3ccccc3S(=O)c3ccc(C(=O)NCc4ccccc4)cc32)c1 (stereo unspecified)	30%	-10%	x	-1%	8%	x	x	x

Screening results: PubChem BioAssay, National Center for Advancing Translational Sciences (NCATS)
